# Measurements reported in PubChem BioAssay AID687014 (The Scripps Research Institute Molecular Screening Center, 2013).
# Screen size: about 370,000 compounds; about 6,800 (1.8%) were called active. This is one part of a sample in which actives are shown more often than they occur.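 The calls were made as follows: active = activation above a cutoff set at the mean of all screened compounds plus 3 SD (cut at about 10% in these data); inactive = the rest.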
# System: Nuclear hormone receptor DAF-12 (Heterodera glycines), GAL4 fusion
# Test: H. glycines DAF-12 receptor agonists, primary screen, cell-based, luminescence, HEK293, GAL4 fusion, UAS-luciferase (AID 687014);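 also: 0% = DMSO wells and 100% = sodium butyrate wells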
# Conditions: HEK293 GAL4-hgDAF12 UAS-luciferase reporter, agonist luminescence; at 6.8 µM; active compounds read high; normalized to butyrate control
row,SMILES,activation
1,C/C(=C(\C#N)C(=O)NCCCN1CCOCC1)N(C)C,-0.63% (inactive)
2,NS(=O)(=O)c1cc(C(=O)NCCOc2ccccc2)c(Cl)cc1Cl,-5.7% (inactive)
3,COc1ccc(N(CC(=O)NC(C)(C)C)C(=O)c2ccco2)cc1,0.5% (inactive)
4,O=C(NC(=S)Nc1cccc2c(O)cccc12)c1cccc(Br)c1,0.96% (inactive)
5,C/C=C/c1ccc(OCCOc2ccc(C=O)cc2OC)c(OC)c1,1.06% (inactive)
6,COC(=O)C1=C(C)N(Cc2cccc(C(F)(F)F)c2)C(=NCc2cccc(C(F)(F)F)c2)NC1c1ccccc1C(F)(F)F (stereo not given),0.13% (inactive)
7,COc1cccc(CC(=O)N2CCN(C(=O)C(=O)c3cccc(C(F)(F)F)c3)CC2)c1,-0.52% (inactive)
8,COCCNC(=S)N(C)[C@H]1C[C@H]2c3[nH]c4ccccc4c3CCN2C[C@H]1[C@H](C)O,0.91% (inactive)
9,COc1ccc(-c2cc(-c3nnc(SCC(=O)Nc4cccc5ccccc45)n3N)[nH]n2)cc1,-0.33% (inactive)
10,COCc1[nH]nc2c1C(c1ccccc1)N(c1ccccc1)C2=O (stereo not given),0.79% (inactive)
11,O=C(Cn1cnc([N+](=O)[O-])n1)NCCc1ccccc1,2.5% (inactive)
12,O=C(CCl)NC1CCCCN(Cc2cccc(C(F)(F)F)c2)C1=O (stereo not given),-7.36% (inactive)
13,Cc1ccc(CN2CCCCC(NC(=O)C3CCCCC3)C2=O)cc1 (stereo not given),-1.5% (inactive)
14,COc1ccc(N=C(C)c2sc3ccccc3c2O)cc1,13.8% (active)
15,CCn1c(NC(=O)c2nn(C)cc2Br)nc2ccccc21,-4.58% (inactive)
16,O=C(COC(=O)c1cnc(Cl)c(Cl)c1)NCc1ccco1,-3.41% (inactive)
17,CCOC(=O)c1ccc(CS(=O)c2ccc(Cl)cc2)o1 (stereo not given),-2.05% (inactive)
18,Cc1cccc(-n2ncc(Cl)c(Cl)c2=O)c1,-2.03% (inactive)
19,Cc1ccc(-c2noc(-c3ccccc3C(=O)NCC3CCCO3)n2)cc1 (stereo not given),3.26% (inactive)
20,CC(NC(=O)Nc1cccc([N+](=O)[O-])c1)c1ccc2c(c1)OCO2 (stereo not given),-1.33% (inactive)
21,Cc1ccc(NC(=S)Nc2ncccc2C)c(C)c1,11.8% (active)
22,O=C(Nn1cnc2ccccc2c1=O)c1ccc([N+](=O)[O-])cc1Cl,-0.41% (inactive)
23,Oc1oc(-c2ccccc2Br)nc1/C=N/c1ccccn1,10.8% (active)

row,SMILES,activation
1,Cc1ccc(NC(=O)c2csc3c2CCCC3)cc1,23% (active)
2,Cc1ccc(OCc2nnc(SC/C=C/c3ccccc3)n2Cc2ccco2)cc1,-2.63% (inactive)
3,O=C(NCCc1ccc(F)cc1)c1ccc2nccnc2c1,15.2% (active)
4,Cc1ccc(NC(=S)NNC(=O)CSc2nnc(SCc3ccccc3Cl)s2)cc1,2.13% (inactive)
5,CN[C@H]1C[C@H]2c3cc(N4CCOCC4)ccc3CCN2C[C@H]1[C@H](C)O,-0.47% (inactive)
6,COc1ccc(Nc2ccc3ccccc3c2)cc1,18.4% (active)
7,O=C(OCC(=O)N1CCOCC1)c1ccc2ccccc2c1,4.48% (inactive)
8,Brc1ccc(/C=N/N2CCN(C3c4ccccc4-c4ccccc43)CC2)s1,0.61% (inactive)
9,O=S1(=O)c2ccc(Br)cc2OC[C@H](Cc2ccccc2)N1Cc1cn(Cc2ccccc2)nn1,-1.13% (inactive)
10,CN1OC[C@@H]2CN(C(=O)c3ccc(-c4ccccc4)cc3)[C@H](c3ccc(-c4cccc(F)c4)cc3)C[C@@H]21,2.92% (inactive)
11,O=C(NCCc1ccccc1)c1ccc(NC2=NC3CS(=O)(=O)CC3S2)cc1 (stereo not given),-1.54% (inactive)
12,COC(=O)C12C=C3CC(c4ccccc4)=C3C(=O)N1Cc1[nH]c3ccccc3c1C2 (stereo not given),-0.17% (inactive)
13,COc1cccc(-c2nc3cc(C)ccc3o2)c1,17.6% (active)
14,COc1ccc(C(=O)Nc2ccc(-n3nncc3C(C)(C)C)cc2)cc1,-2.44% (inactive)
15,CCOc1c(N2CCCCC2)c(=O)c1=O,-2.21% (inactive)
16,O=C(CSc1nc2ccccc2n1Cc1ccccc1)NNC(=S)Nc1ccccc1,-0.74% (inactive)
17,CC(=O)OC12CCCN(C1)/C(=C/c1ccncc1)C2 (stereo not given),-1.43% (inactive)
18,Cc1ccccc1N1CC(c2nc3ccccc3[nH]2)CC1=O (stereo not given),0.19% (inactive)
19,Cc1c(Br)c([N+](=O)[O-])nn1CC(=O)N1CCN(Cc2ccccc2)CC1,4.33% (inactive)
20,COc1ccc(CN(CCN2CCOCC2)C(=O)c2ccc(C)cc2)cc1OC,2.69% (inactive)
21,O=C1C(C=NCC2CCCO2)=C(O)c2ccccc21 (stereo not given),13.2% (active)
22,COc1ccc(C(=O)COC(=O)C(O)c2ccccc2)c(OC)c1 (stereo not given),10.7% (active)
23,COc1ccccc1Cc1c(-c2ccc(F)cc2)nc2ccc(C)cn12,9.36% (inactive)

row,SMILES,activation
1,Nc1ccccc1-c1nc2ccncc2[nH]1,3.95% (inactive)
2,CC(c1c[nH]c2ccccc12)c1c(-c2ccccc2)n(C)c2ccccc12 (stereo not given),0.36% (inactive)
3,CCOc1ccc(C(=O)Nc2ccc(CN3CCOCC3)cc2)cc1Cl,-0.68% (inactive)
4,COc1ccc(-c2cc(-c3nnc(SCc4ccc([N+](=O)[O-])cc4)n3N)[nH]n2)cc1,3.72% (inactive)
5,O=C(C1CCN(S(=O)(=O)c2ccccc2)CC1)N1CCN(C2CCCCC2)CC1,-4.1% (inactive)
6,COc1ccc(NCc2nnc(SCc3ccccc3)n2-c2ccc(OC)cc2)cc1,1.53% (inactive)
7,COc1cc(SC)ccc1C(=O)Nc1nc(C)cs1,-15.3% (inactive)
8,Cc1ccc(SCCSc2ncccn2)cc1,17.8% (active)
9,CCC(C)(C)NC(=O)C(c1ccc(O)cc1)N(C(=O)Cn1nnc2ccccc21)c1ccc(NC(C)=O)cc1 (stereo not given),-2.76% (inactive)
10,O=C(Nc1ccc2c(c1)OCO2)c1sc2cc(Cl)ccc2c1Cl,-1.79% (inactive)
11,CCOC(=O)N1CCN(c2cc(C)c([N+](=O)[O-])cc2F)CC1,4.66% (inactive)
12,OCC[C@H]1C[C@@H](O)[C@H](O)[C@]2(OCCCc3ccccc32)O1,-1.3% (inactive)
13,COc1ccc(NC(=O)c2c(C)oc3c2CCCC3)cc1,3.38% (inactive)
14,OC(c1ccccc1)c1nc(-c2cnc3ccccc3c2)cs1 (stereo not given),22.6% (active)
15,COC(=O)[C@]1(C#N)CC(=O)N(CC2CCCCC2)[C@@H]1c1ccccc1,1.35% (inactive)
16,CSCCC(NC(=O)c1ccco1)C(=O)Nc1cc(C)ccn1 (stereo not given),11.9% (active)
17,CN(C)c1ccnc2sc(C(=O)c3ccccc3)c(N)c12,21.3% (active)
18,CCOC(=O)[C@]12CCCCC/C=C\1N(Cc1ccc(OC)cc1)C(=O)[C@H]2CC(=O)NCc1ccc(C)o1,-1.27% (inactive)
19,S=C(c1ccc(-c2ccccc2)o1)N1CCCCC1,19.9% (active)
20,CC(CCN1CCC(C(O)(c2ccccc2)c2ccccc2)CC1)Oc1ccc(C(F)(F)F)cc1 (stereo not given),0.45% (inactive)
21,CC(=O)C1=C(C)N(Cc2ccccc2)C(=S)NC1c1cccc(Br)c1 (stereo not given),-0.58% (inactive)
22,CC1CCN(C(=O)COC(=O)c2cc(=O)[nH]c3ccccc23)CC1,12.3% (active)
23,CC1CCN(C(=S)c2ccc(-c3ccc(Cl)cc3Cl)o2)CC1,-2.32% (inactive)

row,SMILES,activation
1,N#Cc1ccc(OCCCN2CCC(C(O)(c3ccccc3)c3ccccc3)CC2)c(F)c1,0.54% (inactive)
2,Cc1csc(NC(=O)CSc2nc(=O)n(CCCN(C)C)c3c2CCC3)n1,-0.31% (inactive)
3,CC(CCN1CCC(C(O)(c2ccccc2)c2ccccc2)CC1)Oc1ccc([N+](=O)[O-])cc1Cl (stereo not given),4% (inactive)
4,CCC(C)[C@@H](C(=O)OC)N(CCc1cn(Cc2ccccc2)nn1)S(=O)(=O)c1ccccc1Br (stereo not given in full),-4.53% (inactive)
5,CC(C)CC(=O)N1CCC(O)(CS(=O)(=O)Cc2ccccc2)CC1,-2.29% (inactive)
6,CONc1nc2nonc2nc1NOC,-3.04% (inactive)
7,N#CC1(Nc2ccc(-c3ccc(Cl)cc3)cc2)CCCC1,13.3% (active)
8,COc1ccc(C(=O)CSc2nnc(-c3cnccn3)n2-c2ccc(C)cc2)cc1,-1.45% (inactive)
9,Cc1ccc(-n2c(SCC(=O)Nc3ccc(S(=O)(=O)Nc4nccs4)cc3)nnc2-c2ccncc2)cc1,-0.9% (inactive)
10,O=C(c1cccc(C(F)(F)F)c1)N1CC[C@H]2[C@H](CCCN2Cc2cc(F)cc(F)c2)C1,1.35% (inactive)
11,COc1ccccc1-c1ccc([C@@H]2C[C@H]3[C@H](CON3C)CN2S(=O)(=O)c2cc(Cl)cc(Cl)c2)cc1,4.17% (inactive)
12,CC(CNC(=O)c1ccc(Br)o1)NC(=O)c1ccc(Br)o1 (stereo not given),-3.41% (inactive)
13,Cc1ccc(-c2nc(C3CCCN(S(=O)(=O)c4ccc(Br)s4)C3)no2)cc1 (stereo not given),1.98% (inactive)
14,C#CCNC(=O)C[C@H]1C[C@@]2(C(=O)OC)C(=C[C@H](C(C)C)O[C@@H]2C2CC2)N(Cc2ccco2)C1=O,0.97% (inactive)
15,O=C(COc1cccc(Cl)c1)NCc1ccccc1,10.5% (active)
16,CCOC(=O)Cn1c2c(n(-c3ccc(F)cc3)c1=O)C=C(c1ccccc1)[C@@H](C)C(C(=O)N(C)C1CCCCC1)=C2,-2.75% (inactive)
17,O=C(COC(=O)c1ccco1)NCc1ccc(Cl)cc1,10.8% (active)
18,CC1(C)OC(=O)C2=C(CC(CCc3ccccc3)OC2c2ccc(Cl)cc2)O1 (stereo not given),3.41% (inactive)
19,Cc1ccc(-n2c(SCC(=O)Nc3ccc(S(=O)(=O)Nc4nccs4)cc3)nnc2-c2ccccn2)cc1,-1.35% (inactive)
20,O=C(CSc1nc2ccccc2n1Cc1ccccc1Cl)N/N=C\c1c[nH]c2ccccc12,0.95% (inactive)
21,COc1ccc(N2CCN(CCNS(=O)(=O)c3ccc(C(C)(C)C)cc3)CC2)cc1,0.34% (inactive)
